# The other results are listed elsewhere or left out. Results filed as inconclusive are left out. Unmarked numbers belong to inactive results. Activity calls are given as the source filed them. Calls follow the shape of the dose curve; as a rule, active = well fitted inhibition curve with a large enough effect; inconclusive = small, poorly fitted or top-dose-only effect; inactive = no such curve, though single readings can be large or run the other way.
# Target: RecQ-like DNA helicase BLM (Homo sapiens) (UniProt P54132)
# Assay: qHTS Confirmation Assay for Inhibitors of Bloom's syndrome helicase (BLM); also: nearly all actives have a fitted effect of over 45% in size
# Conditions: BLM DNA unwinding, fluorescence quenching, biochemical
# Excerpt: Survival of cells and the faithful propagation of the genome depend on elaborate mechanisms of detecting and repairing DNA damage. Treatment of advanced cancer relies on radiation therapy or chemotherapy, which kill cancer cells by causing extensive DNA damage. It is often found, that cancer cells develop resistance to therapy through enhanced activity of DNA repair functions; this has led to an increased interest in developing drugs that interfere with DNA repair, which could sensitize cancer cells to conventional therapy. This validation qHTS assay pertains to human BLM, which is important in resolving abnormal DNA structures formed during replication or homologous recombination. Shutting down the expression of BLM leads to chromosomal instability and higher radiation sensitivity in cultured cells. The validation assay was a fluorescence quenching based kinetic qHTS for BLM Helicase DNA unwinding. The activity was measured as ATP-dependent separation of a 20-bp DNA duplex extended by 30-nt single-stranded tails (forked duplex). The forked DNA substrate was tagged with rhodamine fluorophore (carboxytetramethyl rhodamine, TAMRA) and BHQ-2 (Black Hole Quencher 2) dark quencher. Strand separation results in an increase in the fluorescence of TAMRA (excitation 525 nm, emission 598 nm). This substrate construct operates in a red-shifted region where very few compound library members have been noted to fluoresce (PubChem AIDs 593 and 594). An additional feature of the assay is the inclusion of 2.5 ug/ml poly (dIdC), to reduce interference by compounds such as DNA intercalators, a major source of false inhibitors. Assay Providers: Ian Hickson, University of Oxford Opher Gileadi, Structural Genomics Consortium, University of Oxford Screening Center PI: Austin, C.P. Screening Center: NIH Chemical Genomics Center [NCGC]
# Three uL of reaction buffer (25 mM Tris-HCl (pH 8.0), 5 mM NaCl, 2 mM MgCl2, 1mM DTT, 0.01% Tween- 20, and 2.5 ug/ml poly(dI-dC), including enzyme (50 nM BLM), were dispensed into a 1536-well Greiner black assay plate via solenoid-valve based nanoliter dispensers. Compounds (23 nl each in columns 5-48) and control (23 nl each in column 2 as dose-response) were transferred via a Kalypsys pintool equipped with a 1536-pin array. The plates were incubated for 15 min at room temperature, and then 1 ul of substrates (200 nM DNA and 2 mM ATP, final concentrations) was added to start the reaction. The plate was transferred into a ViewLux high-throughput CCD imager where the reaction progress was measured in a discontinuous kinetic mode (two reads spaced 2 hours apart, with intermediate room temperature incubation of the covered assay plate) by using standard red-fluorescence optics (excitation filter 525 nm, emission filter 598 nm). Enzyme-free and vehicle (DMSO) controls were included for signal normalization.
# % is scaled to controls: 0 for no effect and ±100 for the full control effect; potency is read from the fitted curve at half-maximal effect.
# RecQ-like DNA helicase BLM (Homo sapiens), sequence (P54132 whole entry, looked up): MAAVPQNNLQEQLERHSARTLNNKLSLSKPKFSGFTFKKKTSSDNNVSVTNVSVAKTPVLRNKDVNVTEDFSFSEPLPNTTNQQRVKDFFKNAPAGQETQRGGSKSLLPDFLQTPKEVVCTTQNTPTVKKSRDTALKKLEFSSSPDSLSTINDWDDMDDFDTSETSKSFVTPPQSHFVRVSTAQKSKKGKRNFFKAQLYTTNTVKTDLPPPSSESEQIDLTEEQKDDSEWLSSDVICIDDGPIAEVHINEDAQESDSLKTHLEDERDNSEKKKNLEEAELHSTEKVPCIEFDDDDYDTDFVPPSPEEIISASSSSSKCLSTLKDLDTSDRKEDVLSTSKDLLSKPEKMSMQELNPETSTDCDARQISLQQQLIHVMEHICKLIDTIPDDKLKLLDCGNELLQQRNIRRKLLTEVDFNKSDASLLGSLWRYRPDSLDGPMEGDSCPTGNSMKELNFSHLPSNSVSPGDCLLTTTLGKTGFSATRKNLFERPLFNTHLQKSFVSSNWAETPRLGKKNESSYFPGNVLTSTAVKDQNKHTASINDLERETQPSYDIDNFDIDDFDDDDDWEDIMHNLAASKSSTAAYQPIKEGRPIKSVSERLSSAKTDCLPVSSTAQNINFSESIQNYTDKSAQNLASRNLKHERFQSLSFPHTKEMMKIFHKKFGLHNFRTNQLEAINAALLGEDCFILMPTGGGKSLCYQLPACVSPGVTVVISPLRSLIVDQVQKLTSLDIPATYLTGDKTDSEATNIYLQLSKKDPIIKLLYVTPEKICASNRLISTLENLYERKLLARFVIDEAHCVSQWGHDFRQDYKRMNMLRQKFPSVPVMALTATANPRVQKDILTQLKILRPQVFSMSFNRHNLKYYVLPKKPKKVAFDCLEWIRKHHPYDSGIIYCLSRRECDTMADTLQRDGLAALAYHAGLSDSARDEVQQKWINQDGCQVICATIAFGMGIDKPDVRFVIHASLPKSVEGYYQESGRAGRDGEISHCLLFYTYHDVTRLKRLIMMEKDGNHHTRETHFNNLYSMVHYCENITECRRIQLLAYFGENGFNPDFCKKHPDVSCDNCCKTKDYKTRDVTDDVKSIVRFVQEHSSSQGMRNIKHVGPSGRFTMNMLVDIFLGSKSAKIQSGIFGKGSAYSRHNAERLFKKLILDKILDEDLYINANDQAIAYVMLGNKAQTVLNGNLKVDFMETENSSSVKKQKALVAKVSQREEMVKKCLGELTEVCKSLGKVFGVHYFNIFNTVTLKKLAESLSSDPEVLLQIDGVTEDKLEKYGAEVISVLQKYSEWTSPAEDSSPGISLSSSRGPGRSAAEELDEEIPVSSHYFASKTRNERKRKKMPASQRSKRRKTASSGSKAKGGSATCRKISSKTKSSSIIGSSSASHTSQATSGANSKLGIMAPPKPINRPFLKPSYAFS
SMILES,"max response, negative = inhibition",Potency
CS(=O)(=O)c1ccc2nc(NC(=O)c3ccc(Cl)nc3)sc2c1,0.0289%,–
CN(C(=O)COC(=O)c1cc(-c2ccco2)nc2ccccc12)C1CCS(=O)(=O)C1 (configuration not stated),–,18.2 µM (active)
Cc1ccc(-c2nc(SCc3ccc(Br)cc3)n3[nH]c(=O)cc3n2)cc1,–,11.5 µM (active)
COc1ccc(-c2nc3c(c(SCC(=O)Nc4ccc(C(=O)O)cc4)n2)Cc2ccccc2O3)cc1,–,5.13 µM (active)
C=C1c2cccc(OC)c2O[C@H](C(=O)OCC)[C@@H]1CCCCCC,-13.8%,–
Oc1ccc(N=Cc2sc3ccccc3c2Cl)cc1,-10.8%,–
CC(C)(O)c1ccccc1CC[C@H](SCC1(CC(=O)O)CC1)c1cccc(/C=C/c2ccc3ccc(Cl)cc3n2)c1,–,54.1 µM (active)

# From PubChem BioAssay AID2585 (National Center for Advancing Translational Sciences (NCATS), 2010)
